This is an account of results in PubChem BioAssay (NCI).

Assay [1] in a line: NCI Yeast Anticancer Drug Screen. Data for the rad50 strain (AID 155).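 Further: 0% = growth of vehicle-only cultures of the same strain.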 The conditions noted are these: S. cerevisiae rad50 strain growth inhibition, stronger effect = higher value. Summed up:
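Growth of the mutant yeast was measured after compound exposure and referenced to vehicle-treated cultures.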

Assay [2] is described as follows: NCI Yeast Anticancer Drug Screen. Data for the mec2-1 strain (AID 157). To be noted: S. cerevisiae mec2-1 strain, stronger effect = higher value. Summed up:
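Readout is yeast growth inhibition, normalised to vehicle-treated controls, in the mec2-1 strain exposed to compound.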

Assay [3] is described as follows: NCI Yeast Anticancer Drug Screen. Data for the sgs1 mgt1 strain (AID 161).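 Further: 0% = growth of cultures given vehicle only.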 The conditions noted are these: S. cerevisiae sgs1 mgt1 strain, stronger effect = higher value. Summed up: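 Yeast cells carrying a defined DNA-repair defect were exposed to test compounds. Growth inhibition was measured relative to vehicle-treated controls.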
Assay [4] in a line: NCI Yeast Anticancer Drug Screen. Data for the cln2 rad14 strain (AID 165).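 Further: 0% = growth equal to vehicle treated cultures.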 To be noted: S. cerevisiae cln2 rad14 strain, stronger effect = higher value. An outline of the steps: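 Relative to vehicle controls, growth inhibition of compound-treated cln2 rad14 yeast was recorded.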
Assay [5] is described as follows: NCI Yeast Anticancer Drug Screen. Data for the bub3 strain (AID 167). The conditions noted are these: S. cerevisiae bub3 mutant strain, stronger effect = higher value. Summed up:
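Whole-cell yeast assay. The mutant strain was incubated with compounds, and growth inhibition was determined by comparison with vehicle-treated cells.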

Assay [6] is described as follows: NCI Yeast Anticancer Drug Screen. Data for the mlh1 rad18 strain (AID 175). To be noted: S. cerevisiae mlh1 rad18 strain growth inhibition, stronger effect = higher value. Summed up: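 Test agents were incubated with a yeast strain of defined genotype (DNA damage repair defect). Inhibition of growth was derived by comparison with vehicle-exposed cultures.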
The mark [7] stands for this setting: at 5.0 µM (retest, dose inferred, filed as 0.5).
[8] abbreviates: at 50.0 µM (retest, dose inferred, filed as 5.0).

SMILES strings stand for the structures. “And” between values parts separate entries of the source, which are not always exact repeats. Identical values can stand only once. The panel holds about 79,000 compounds, 15% with a hit somewhere; the sample as a whole holds those more often. Values without a mark were called inactive. The source made the active and inactive calls. No stated cut-off is given here; in the data, active means growth inhibition above about 70%; inactive means the rest.

Turning to `O=c1c2ccccc2ncn1O`, the growth inhibition in assay [1] (setting [7]) was -1%; in assay [1] (setting [8]), 93% (active); in assay [2] (setting [7]) it was 1%; in assay [2] (setting [8]), 54%; in assay [3] (setting [7]), 8%; in assay [3] (setting [8]) it was 98% (active). Besides, the growth inhibition in assay [4] (setting [7]) is 10%; in assay [4] (setting [8]) it was 21%; in assay [5] (setting [7]), 5%; in assay [5] (setting [8]), 89% (active); in assay [6] (setting [7]), -12%; in assay [6] (setting [8]), 81% (active).

`C=CCSC1=NC(=O)C(CCCC)C(=O)N1C` (stereo not drawn): the growth inhibition in assay [1] (at 50.0 µM) was 7.75% and -1.7%; in assay [2] (at 50.0 µM), 2.65% and 7.25%; in assay [3] (at 50.0 µM), 4.25% and 6.3%; in assay [4] (at 50.0 µM), -35.5% and -24.9%; in assay [5] (at 50.0 µM), -22% and 7.5%.

Take `CCC(C)(CC)c1ccc(O)cc1`: the growth inhibition in assay [1] (setting [7]) was 14%; in assay [1] (setting [8]), 78% (active); in assay [2] (setting [7]) it was -1%; in assay [2] (setting [8]) it was 45%; in assay [3] (setting [7]), -3%; in assay [3] (setting [8]) it was 77% (active). For the same compound, the growth inhibition in assay [4] (setting [7]) is -2%; in assay [4] (setting [8]) it was 23%; in assay [5] (setting [7]), 0%; in assay [5] (setting [8]), 44%; in assay [6] (setting [7]), 33%; in assay [6] (setting [8]), 76% (active).

For the compound `CCCCC(=O)c1ccc([N+](=O)[O-])o1`, the growth inhibition in assay [1] (setting [7]) is 39%; in assay [1] (setting [8]) it was 98% (active); in assay [2] (setting [7]), 19%; in assay [2] (setting [8]) it was 99% (active); in assay [3] (setting [7]) it was 26%; in assay [3] (setting [8]), 100% (active). Besides, the growth inhibition was 36% in assay [6] (setting [7]) and 99% (active) in assay [6] (setting [8]).

Turning to `CC(C)NC(=O)C(C)O` (stereo not drawn), the growth inhibition in assay [1] (setting [7]) is 4%; in assay [1] (setting [8]), 14%; in assay [2] (setting [7]), 1%; in assay [2] (setting [8]) it was 2%; in assay [3] (setting [7]), 2%; in assay [3] (setting [8]) it was 5%. Moreover, the growth inhibition in assay [4] (setting [7]) was 2%; in assay [4] (setting [8]), 3%; in assay [5] (setting [7]) it was 6%; in assay [5] (setting [8]), -2%; in assay [6] (setting [7]), 2%; in assay [6] (setting [8]), 10%.

As to `CC(C)c1cc([N+](=O)[O-])c(O)c([N+](=O)[O-])c1`, the growth inhibition in assay [1] (setting [7]) is 46%; in assay [1] (setting [8]), 92% (active); in assay [2] (setting [7]) it was 14%; in assay [2] (setting [8]), 75% (active); in assay [3] (setting [7]) it was 13%; in assay [3] (setting [8]), 78% (active). Also, the growth inhibition was 29% in assay [5] (setting [7]), 89% (active) in assay [5] (setting [8]), 24% in assay [6] (setting [7]) and 91% (active) in assay [6] (setting [8]).

Take `O=[N+]([O-])c1ccc2nc3ccccc3[n+]([O-])c2c1`: the growth inhibition was 25% in assay [1] (setting [7]); 99% (active) in assay [1] (setting [8]); 19% in assay [2] (setting [7]); 99% (active) in assay [2] (setting [8]); 33% in assay [3] (setting [7]); 100% (active) in assay [3] (setting [8]). Besides, the growth inhibition in assay [4] (setting [7]) is -1%; in assay [4] (setting [8]) it was 99% (active); in assay [5] (setting [7]), 50%; in assay [5] (setting [8]), 100% (active); in assay [6] (setting [7]), 38%; in assay [6] (setting [8]) it was 99% (active).

With `CC1C2c3ccccc3C(c3ccccc32)C1CO` (stereo not drawn), the growth inhibition is 11% in assay [1] (setting [7]); 88% (active) in assay [1] (setting [8]); 1% in assay [2] (setting [7]); 61% in assay [2] (setting [8]); 6% in assay [3] (setting [7]); 77% (active) in assay [3] (setting [8]). Further, the growth inhibition is 4% in assay [4] (setting [7]); 71% (active) in assay [4] (setting [8]); -4% in assay [5] (setting [7]); 74% (active) in assay [5] (setting [8]); -44% in assay [6] (setting [7]); 80% (active) in assay [6] (setting [8]).

For `CCC(C)(C)N(CC(=O)O)CC(=O)O`, the growth inhibition is -6% in assay [1] (setting [7]); -1% in assay [1] (setting [8]); 2% in assay [2] (setting [7]); -5% in assay [2] (setting [8]); 2% in assay [3] (setting [7]); -1% in assay [3] (setting [8]). Moreover, the growth inhibition in assay [4] (setting [7]) is 4%; in assay [4] (setting [8]) it was -2%; in assay [5] (setting [7]), 3%; in assay [5] (setting [8]), -1%; in assay [6] (setting [7]) it was -6%; in assay [6] (setting [8]), 17%.

Turning to `CCCC(=O)c1ccc([N+](=O)[O-])o1`, the growth inhibition in assay [1] (setting [7]) was 13%; in assay [1] (setting [8]), 98% (active); in assay [2] (setting [7]) it was 7%; in assay [2] (setting [8]) it was 99% (active); in assay [3] (setting [7]), 15%; in assay [3] (setting [8]) it was 99% (active). Moreover, the growth inhibition in assay [4] (setting [7]) is 4%; in assay [4] (setting [8]), 98% (active); in assay [5] (setting [7]) it was 16%; in assay [5] (setting [8]) it was 100% (active); in assay [6] (setting [7]), 1%; in assay [6] (setting [8]), 98% (active).

Consider `O=C(/C=C/c1ccccc1)c1ccc(N=Cc2ccccc2)cc1`, for which the growth inhibition in assay [1] (setting [7]) is -37%; in assay [1] (setting [8]), 30%; in assay [2] (setting [7]), 6%; in assay [2] (setting [8]), 21%; in assay [3] (setting [7]), 2%; in assay [3] (setting [8]) it was 68%. Besides, the growth inhibition in assay [5] (setting [7]) was 7%; in assay [5] (setting [8]), 54%; in assay [6] (setting [7]), 8%; in assay [6] (setting [8]), 38%.

With `S=c1[nH]c(=S)c2[nH]c(=S)[nH]c2[nH]1`, the growth inhibition was -1% in assay [1] (setting [7]); 0% in assay [1] (setting [8]); 2% in assay [2] (setting [7]); 6% in assay [2] (setting [8]); 5% in assay [3] (setting [7]); 11% in assay [3] (setting [8]). Besides, the growth inhibition was -13% in assay [4] (setting [7]); -13% in assay [4] (setting [8]); 6% in assay [5] (setting [7]); 6% in assay [5] (setting [8]); -23% in assay [6] (setting [7]); -23% in assay [6] (setting [8]).

Consider `CCC(C)NC(=O)C1C2CC3OC(=O)C1C3C2` (stereo not drawn), for which the growth inhibition in assay [1] (at 50.0 µM) was 9.85% and -12.7%; in assay [2] (at 50.0 µM), -4.55% and 5.6%; in assay [3] (at 50.0 µM) it was -2.75% and -18.9%; in assay [4] (at 50.0 µM), -42.8% and -40.3%; in assay [5] (at 50.0 µM), -9.5% and -6.5%.

For `Cc1cc(N(C)C)nc(N(C)C)n1`, the growth inhibition in assay [1] (at 50.0 µM) is -4.75% and -1.7%; in assay [2] (at 50.0 µM), -4.7% and -14.8%; in assay [3] (at 50.0 µM) it was -1.5% and -5.25%; in assay [4] (at 50.0 µM), -0.9% and -33.3%; in assay [5] (at 50.0 µM), 10.9% and -7.15%.

Consider `CCOS(=O)(=O)CC(C)(C)C`, for which the growth inhibition in assay [1] (setting [7]) was 7%; in assay [1] (setting [8]) it was 92% (active); in assay [2] (setting [7]) it was 3%; in assay [2] (setting [8]) it was 80% (active); in assay [3] (setting [7]) it was 8%; in assay [3] (setting [8]) it was 59%. For the same compound, the growth inhibition in assay [4] (setting [7]) is -1%; in assay [4] (setting [8]), 13%; in assay [5] (setting [7]), 4%; in assay [5] (setting [8]), 68%; in assay [6] (setting [7]), -21%; in assay [6] (setting [8]), 86% (active).

On to `CCCCC(CC)CNC(=O)/C=C\C(=O)O` (stereo not drawn), for which the growth inhibition was 15% in assay [1] (setting [7]); 85% (active) in assay [1] (setting [8]); 11% in assay [2] (setting [7]); 67% in assay [2] (setting [8]); 10% in assay [3] (setting [7]); 96% (active) in assay [3] (setting [8]). Further, the growth inhibition is -3% in assay [4] (setting [7]); 60% in assay [4] (setting [8]); 6% in assay [5] (setting [7]); 83% (active) in assay [5] (setting [8]); 15% in assay [6] (setting [7]); 91% (active) in assay [6] (setting [8]).
